Measured values from PubChem BioAssay (Tox21).
Inconclusive results are not listed. Activity calls are given as the source filed them. Unless noted, calls come from the whole dose curve; as a rule, active = well fitted curve in the direction sought with a large enough effect in the repeat runs; inconclusive = weak or mixed curves; inactive = no such curve, though single readings can be large; an effect the other way counts as inactive or inconclusive.

Key:
[1] = A CellTox Green Cytotoxicity Assay to monitor cytotoxicity in HepG2 cells - 8 hour (AID 1224890); note: nearly all actives have a fitted effect of over 45% in size
Method in brief: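 Continuous culture of HepG2 cells with a membrane-impermeant DNA dye; rising fluorescence marks dead cells. Compound exposure lasted up to 40 h at 37 C, with reads every 8 h from 0 h.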

[2] = qHTS assay to identify small molecule antagonists of the estrogen receptor alpha (ER-alpha) signaling pathway using the BG1 cell line in the presence of 0.1 nM 17-beta-estradiol - cell viability counter screen (AID 1259241); note: nearly all actives have a fitted effect of over 40% in size
Method in brief: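 Estradiol-stimulated (0.1 nM) VM7Luc4E2 cells exposed to compounds 22 hr; viability measured by fluorescence of cleaved CellTiter-Fluor substrate after 30 min.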

[3] = qHTS assay to identify small molecule antagonists of the androgen receptor (AR) signaling pathway using the MDA cell line in the presence of 0.5 nM R1881 - cell viability counter screen (AID 1259242); note: nearly all actives have a fitted effect of over 45% in size
Method in brief: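 Fluorescence from CellTiter-Fluor, which reports protease activity of live cells, was read 30 min after reagent addition to MDA-kb2 cells that had been incubated 16 hr with compound and 0.5 nM R1881.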

[4] = qHTS assay to identify small molecule HDAC inhibitors (AID 1259364); note: top concentration of the series differs between compounds; nearly all actives have a fitted effect of over 45% in size
Method in brief: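 Endogenous HDAC class I/II activity was measured in wild-type HCT-116 cells by HDAC-Glo luminescence after 2 h compound treatment.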

[5] = qHTS assay to identify small molecule HDAC inhibitors - cell viability counter screen (AID 1259365); note: series mostly up to about 92 µM; nearly all actives have a fitted effect of over 50% in size
Method in brief: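 After overnight seeding at 1,500 cells per well, wild-type HCT-116 cultures took up compounds in DMSO for 2hr at 37 C. Viable cell content came from luminescence with CellTiter-Glo.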

[6] = qHTS assay to identify small molecule agonists of the sonic hedgehog signaling (Shh) pathway - cell viability counter screen (AID 1259366); note: nearly all actives have a fitted effect of over 50% in size
Method in brief: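 Same-well cytotoxicity read. Gli1-Luc reporter 3T3 cells; compounds 24hr, 37C/5% CO2; CellTiter-Fluor fluorescence.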

[7] = qHTS assay to identify small molecule antagonists of the sonic hedgehog signaling (Shh) pathway - cell viability counter screen (AID 1259367); note: nearly all actives have a fitted effect of over 55% in size
Method in brief: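 NIH/3T3-derived Gli1-Luc reporter cells (2,000 per well) rested 4 hr at 37 C, then received DMSO compounds plus conditioned medium. After 23 hr of treatment, CellTiter-Fluor was added for 1 hr at 37C and fluorescence read.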

[8] = qHTS assay to identify small molecule phospholipidosis (PLD) inducers (AID 1259344; active = well fitted curve in the direction sought with a large enough effect; an effect the other way counts as inactive or inconclusive)
Method in brief: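 HepG2 cells on collagen I, attached 4 h at 37 C, were co-treated with compound and LipidTOX Red dye for 24 h at 37 C, then fixed with paraformaldehyde plus Hoechst 33342 and imaged by high-content microscopy for phospholipid accumulation.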

Measured: Potency

CC1=C(CC=O)C(C)(C)CCC1
not listed: [8]
inactive: all other assays above

CC(C)(O)c1ccc(CNC(=O)c2cccnc2Oc2ccc3nonc3c2)cc1
not listed: [6] | [8]
inactive: all other assays above

COc1ccccc1N1CCN(CC(O)COc2cccc3ccccc23)CC1 (stereo not given)
not listed: [6]
inactive: all other assays above

Brc1cc(Br)c(Oc2cc(Br)c(Br)cc2Br)cc1Br
not listed: [8]
inactive: all other assays above

CC1CC(OC(=O)C(O)c2ccccc2)CC(C)(C)N1C (stereo not given)
inactive: all assays above

CCCCCCNC(=O)n1cc(F)c(=O)[nH]c1=O
inactive: all assays above

CCC1CO1 (stereo not given)
not listed: [8]
inactive: all other assays above
